Assay [1] in a line: inhibitors of TNFa-induced NFkB p65 translocation, primary screen, imaging, HUVEC, MLSMR starter and 10KST1 sets (AID 438).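 For inhibition: signal is the nuclear over cytoplasmic p65 intensity ratio per well.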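 Note: compound added about 3h40 before a 20 min TNFalpha stimulation.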 As to conditions: HUVEC TNFa-induced p65 nuclear translocation; cell count: measured here: nuclei count (cytotoxicity indicator), at 2.08 µM unless noted; inhibition: at 2 µM, stronger effect = higher value unless noted.
Assay [2] is described as follows: inhibitors of mutant huntingtin aggregation, primary screen, imaging, exon1htt(103Q)mCFP cells, high-content imaging (AID 483;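 active = visual image review flags a hit and inhibition of aggregation exceeds 20%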;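 note: compound exposure lasted 3 days before fixation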;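 for nuclei count: percent of the per-plate median nuclei count of sample wells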). As to conditions: exon1htt(103Q)mCFP cell line, aggregate imaging, at 2 µM; inhibition of aggregation: stronger effect = higher value; nuclei count: measured here: cell count, toxicity.
The nature of assay [3]: inhibitors of E-selectin induction by TNFa, primary screen, imaging, HUVEC, immunofluorescence, MLSMR starter and 10KST1 sets (AID 487;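 active = visually confirmed hit in the image check and inhibition above 20%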;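 for inhibition: signal is fraction of cell area covered by stained E-selectin grains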;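 for nuclei count: 100% = median nuclei count of all wells on the same plate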). The settings on record: HUVEC TNFalpha-induced E-selectin immunofluorescence imaging, at 2 µM; inhibition: stronger effect = higher value; nuclei count: measured here: cell number, toxicity.
Assay [4] has as its target Voltage-gated potassium channel subunit beta-2 (Rattus norvegicus) (UniProt P62483). The experiment in a line: KvBeta enzyme negative modulators, primary screen, biochemical, NADPH fluorescence (AID 622;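 active = fluorescence slope higher than the sample average by over 3 SD, cut at about -0.22 in these data, passing the limit was not always enough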;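 note: slope of raw intensity against log time taken from 70 to 1610 s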). The settings on record: recombinant KvBeta, 4-cyanobenzaldehyde reduction, at 10 µM, stronger effect = higher value.
Assay [5] has the same target. The experiment in a line: KvBeta positive modulators, primary screen, biochemical, NADPH fluorescence (AID 623;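 active = NADPH fluorescence slope more negative than the mean of all samples by about 3 SD, 99.7% confidence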;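 note: fluorescence intensity change per second fitted from 20 to 320 s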). The settings on record: Recombinant KvBeta, NADPH fluorescence decrease slope, 10 min; at 10 µM; stronger effect = lower value.
Assay [6] concerns the target Alpha-2C adrenergic receptor (Homo sapiens) (UniProt P18825). Nature of the assay: modulators of alpha2C/GIRK thallium flux, primary screen, cell-based, HEK293 alpha2C/GIRK1/2 (AID 624;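 active = fluorescence slope after compound addition differing from the mean of all screened samples at 99.7% confidence, in either direction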;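 note: slope of fluorescence ratio to pre-addition baseline per second over 15 to 24 s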). As to conditions: thallium flux BTC fluorescence, at 10 µM, actives lie on both sides.
A short description of assay [7]: inhibitors of Sendai virus-induced IRF3 signaling, primary screen, TLR/RLR signaling modifier project, cell-based, Sendai virus stimulus, luciferase, 10K MLSCN set (AID 602276;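 active = inhibition at or above 50% at 10 µM; inactive = inhibition below 50%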;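 note: firefly luciferase from ISG56 promoter only with Renilla not read in this screen; 0% = Sendai virus plus DMSO and 100% = medium plus DMSO without virus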). As to conditions: HEK293 RL24 IRF3 luciferase reporter, at 10 µM, stronger effect = higher value. For orientation: In a reporter assay the amount or activity of a reporter protein is the signal.
Assay [8] in a line: inhibitors of poly I:C-induced TLR3 signaling, primary screen, cell-based, poly I:C stimulus, luciferase, 10K MLSCN set (AID 602277;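 active = inhibition of the reporter signal at or above 50%; inactive = inhibition below 50%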). The settings on record: HEK293-TLR3 RL24 IRF3 luciferase reporter, at 10 µM, stronger effect = higher value.

From PubChem BioAssay come the findings set out here.

Active and inactive are the calls of the source.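 Rule for the calls, unless noted: active = inhibition above 20% together with a positive visual image hit; inconclusive = visual image hit but inhibition not above 20%; inactive = no visual image hit.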

As a reminder, the inhibition is the drop in the measured response relative to a control, in per cent.

Chain of Alpha-2C adrenergic receptor (Homo sapiens) (P18825 whole entry, looked up): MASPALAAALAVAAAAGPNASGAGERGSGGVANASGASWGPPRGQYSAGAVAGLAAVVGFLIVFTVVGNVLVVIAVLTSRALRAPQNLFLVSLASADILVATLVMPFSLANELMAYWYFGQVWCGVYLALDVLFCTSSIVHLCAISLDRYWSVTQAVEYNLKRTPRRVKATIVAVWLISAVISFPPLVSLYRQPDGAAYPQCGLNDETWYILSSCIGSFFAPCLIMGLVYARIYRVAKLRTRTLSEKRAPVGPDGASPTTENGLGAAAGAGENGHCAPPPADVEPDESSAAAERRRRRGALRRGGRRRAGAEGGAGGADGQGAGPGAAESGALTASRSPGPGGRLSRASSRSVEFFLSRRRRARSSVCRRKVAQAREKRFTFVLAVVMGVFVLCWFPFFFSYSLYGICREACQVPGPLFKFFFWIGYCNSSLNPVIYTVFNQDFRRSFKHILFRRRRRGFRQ
Chain of Voltage-gated potassium channel subunit beta-2 (Rattus norvegicus) (P62483 whole entry, looked up): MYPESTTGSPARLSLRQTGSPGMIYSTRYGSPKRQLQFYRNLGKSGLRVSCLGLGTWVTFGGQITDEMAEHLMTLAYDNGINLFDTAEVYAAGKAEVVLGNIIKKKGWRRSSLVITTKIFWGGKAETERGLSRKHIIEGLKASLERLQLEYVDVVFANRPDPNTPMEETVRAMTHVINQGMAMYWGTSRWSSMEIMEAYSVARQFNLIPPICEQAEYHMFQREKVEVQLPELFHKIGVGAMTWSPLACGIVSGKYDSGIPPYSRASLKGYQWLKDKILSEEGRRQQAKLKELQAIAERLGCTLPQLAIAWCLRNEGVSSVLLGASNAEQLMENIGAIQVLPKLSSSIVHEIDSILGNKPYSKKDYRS

As to `CP(C)(=O)CCC(=O)O`, the cell count in assay [1] was determined as 347. In addition, the inhibition in assay [1] is -7.5% (inactive); in assay [3], -100% (inactive); in assay [7], 2.85% (inactive); in assay [8] it was 10.1% (inactive). Also, the inhibition of aggregation in assay [2] was -5.3% (inactive). In addition, the figures for the nuclei count in assay [2] and in assay [3] were 99.6% and 118%, respectively. For the same compound, in assay [4], the fluorescence slope was -0.434 (inactive). Moreover, the NADPH fluorescence slope in assay [5] is -0.000166 (inactive). In addition, the slope in assay [6] was 0.00678 (inactive).

Compound `COc1ccc(C(=O)C(C)(C)NO)cc1` came in with a cell count in assay [1] of 653. The inhibition in assay [1] is -4.6% (inactive); in assay [3], -81.1% (inactive); in assay [7], 12.6% (inactive); in assay [8], 26.7% (inactive). Moreover, the inhibition of aggregation in assay [2] was 12.4% (inactive). In addition, the nuclei count in assay [2] came to 94.3%; in assay [3], 119%. Besides, the fluorescence slope in assay [4] was -0.62 (inactive). In assay [5], the NADPH fluorescence slope was 1.3e-05 (inactive). Further, the slope in assay [6] is 0.00701 (inactive).

In assay [1], `CC1(C)C(c2ccccc2)=NC(c2cccnc2)N1O` (centres undefined) had a cell count of 309. In addition, the inhibition was 8.2% (inactive) in assay [1], 17.6% (inactive) in assay [3], 14.6% (inactive) in assay [7] and 25.5% (inactive) in assay [8]. The inhibition of aggregation in assay [2] is -17.9% (inactive). In addition, the nuclei count in assay [2] was 108%; in assay [3] it was 99.6%. In assay [4], the fluorescence slope is -0.495 (inactive). The NADPH fluorescence slope in assay [5] was -6.7e-05 (inactive). For the same compound, the slope in assay [6] was 0.00634 (inactive).

As to `CCOCC(=O)NC1CCSC1=O` (centres undefined), in assay [1], the cell count is 342. The inhibition is -5% (inactive) in assay [1], 10.8% (inactive) in assay [3], 18.6% (inactive) in assay [7] and 23.1% (inactive) in assay [8]. Also, the inhibition of aggregation in assay [2] is 17.7% (inactive). Moreover, the nuclei count in assay [2] was found to be 75.2%; in assay [3], 95.3%. Also, the fluorescence slope in assay [4] was -0.48 (inactive). Moreover, the NADPH fluorescence slope in assay [5] was -4.8e-05 (inactive). Also, the slope in assay [6] was 0.00601 (inactive).

The compound `COc1ccc(CCn2c(O)c(C=NCc3cccnc3)c(=O)[nH]c2=O)cc1OC` showed a cell count in assay [1] of 716. Further, the inhibition is -1.7% (inactive) in assay [1], 72.3% (active) in assay [3], 19.4% (inactive) in assay [7] and 18.7% (inactive) in assay [8]. For the same compound, the inhibition of aggregation in assay [2] is -17.3% (inactive). The results for the nuclei count in assay [2] and in assay [3] were 111% and 90.2%, respectively. For the same compound, in assay [4], the fluorescence slope is -0.629 (inactive). Besides, the NADPH fluorescence slope in assay [5] was 1.1e-05 (inactive). For the same compound, in assay [6], the slope was 0.00366 (inactive).

In assay [1], `COc1ccccc1N(CC(=O)NC1CCCCC1)C(=O)c1cnn(C(C)C)c1` yielded a cell count of 526. Further, the inhibition in assay [1] was 2.5% (inactive); in assay [3], -128% (inactive); in assay [7], -9.99% (inactive); in assay [8] it was -3.91% (inactive). Moreover, in assay [2], the inhibition of aggregation is 3.2% (inactive). Moreover, the nuclei count in assay [2] came to 102%; in assay [3], 157%. The fluorescence slope in assay [4] is -0.598 (inactive). In addition, the NADPH fluorescence slope in assay [5] was 9.1e-06 (inactive). In addition, the slope in assay [6] was 0.00634 (inactive).

In turn, `CN1CCC(N(C)c2ncnc3ccc(Br)cc23)CC1` yielded a cell count in assay [1] of 336. Further, the inhibition was 5% (inactive) in assay [1], 42.2% (inactive) in assay [3], 10.9% (inactive) in assay [7] and 23.5% (inactive) in assay [8]. Moreover, in assay [2], the inhibition of aggregation was 4.3% (inactive). Besides, the values for the nuclei count in assay [2] and in assay [3] were 94.9% and 79.5%, respectively. For the same compound, the fluorescence slope in assay [4] is -0.606 (inactive). The NADPH fluorescence slope in assay [5] was -3.4e-05 (inactive). Besides, in assay [6], the slope is 0.00666 (inactive).

In the case of `Cc1ccc(C)c(NC2=NCCCS2)c1`, the cell count in assay [1] turned out to be 304. Besides, the inhibition in assay [1] is 9.3% (inactive); in assay [3], -82.5% (inactive); in assay [7], 17.2% (inactive); in assay [8], 22% (inactive). In addition, the inhibition of aggregation in assay [2] is 15.3% (inactive). Further, the nuclei count in assay [2] was found to be 92.5%; in assay [3], 91%. The fluorescence slope in assay [4] is -0.566 (inactive). Besides, the NADPH fluorescence slope in assay [5] was 9.6e-06 (inactive). In assay [6], the slope was 0.00513 (inactive).

Turning to `Cc1nn(Cc2ccccc2Cl)c(Cl)c1C(=O)OCC(=O)NCc1ccco1`, the cell count in assay [1] stood at 459. Besides, the inhibition in assay [1] is -14% (inactive); in assay [3], -20.7% (inactive); in assay [7], 5.25% (inactive); in assay [8] it was -0.539% (inactive). Further, in assay [2], the inhibition of aggregation is 3.2% (inactive). Besides, the nuclei count in assay [2] worked out at 105%; in assay [3] it was 112%. The fluorescence slope in assay [4] is -0.605 (inactive). Also, the NADPH fluorescence slope in assay [5] was -1.7e-05 (inactive). Further, the slope in assay [6] is 0.00264 (inactive).

In assay [1], `COc1ccccc1-n1c(O)c(C=NCc2ccc3c(c2)OCO3)c(=O)[nH]c1=O` showed a cell count of 758. Moreover, the inhibition in assay [1] was -13.8% (inactive); in assay [3] it was -117% (inactive); in assay [7], 2.15% (inactive); in assay [8] it was 9.73% (inactive). Moreover, the inhibition of aggregation in assay [2] was -35.1% (inactive). Moreover, the nuclei count was determined as 121% in assay [2] and 124% in assay [3]. In addition, the fluorescence slope in assay [4] is -0.611 (inactive). For the same compound, the NADPH fluorescence slope in assay [5] is -5.6e-05 (inactive). The slope in assay [6] is 0.00662 (inactive).

With `CCNc1ccc(P(=S)(N(C)C)N(C)C)cc1`, in assay [1], the cell count came out at 441. Also, the inhibition in assay [1] is 16.7% (inactive); in assay [3], -422% (inactive); in assay [7], 10.5% (inactive); in assay [8], 26.1% (inactive). For the same compound, in assay [2], the inhibition of aggregation was -8.4% (inactive). Moreover, the nuclei count came out at 115% in assay [2] and 153% in assay [3]. Further, the fluorescence slope in assay [4] is -0.622 (inactive). Besides, in assay [5], the NADPH fluorescence slope is -1.6e-05 (inactive). Also, the slope in assay [6] was 0.00749 (inactive).

For `N#Cc1ccccc1Cn1cc(C(=O)C2CC2)c2ccccc21`, the cell count in assay [1] stood at 390. Also, the inhibition is -2.2% (inactive) in assay [1], -50.9% (inactive) in assay [3], 2.45% (inactive) in assay [7] and 19.3% (inactive) in assay [8]. The inhibition of aggregation in assay [2] was -0.9% (inactive). Further, the nuclei count in assay [2] turned out to be 101%; in assay [3] it was 107%. For the same compound, the fluorescence slope in assay [4] was -0.447 (inactive). Further, the NADPH fluorescence slope in assay [5] was -7.2e-05 (inactive). In addition, in assay [6], the slope is 0.00467 (inactive).

In assay [1], `CC(C)C(=O)c1cn(Cc2ccccc2C#N)c2ccccc12` had a cell count of 504. Further, the inhibition in assay [1] was 3.5% (inactive); in assay [3] it was -24.8% (inactive); in assay [7] it was 17.4% (inactive); in assay [8], 20.1% (inactive). For the same compound, the inhibition of aggregation in assay [2] was 11.4% (inactive). The nuclei count came out at 72.7% in assay [2] and 99.8% in assay [3]. Also, the fluorescence slope in assay [4] is -0.376 (inactive). Besides, the NADPH fluorescence slope in assay [5] is 3.6e-05 (inactive). In assay [6], the slope was 0.00712 (inactive).

In assay [1], `O=C(CN1C2CCC1CC(O)(c1cccnc1)C2)Nc1ccc2c(c1)OCO2` (centres undefined) had a cell count of 414. Besides, the inhibition in assay [1] was 7.5% (inactive); in assay [3], -176% (inactive); in assay [7], 15% (inactive); in assay [8], 22.4% (inactive). In addition, the inhibition of aggregation in assay [2] was -3.4% (inactive). The nuclei count came out at 104% in assay [2] and 115% in assay [3]. For the same compound, the fluorescence slope in assay [4] was -0.591 (inactive). Besides, in assay [5], the NADPH fluorescence slope was 5.6e-07 (inactive). For the same compound, the slope in assay [6] is 0.00303 (inactive).
